Assay results from ChEMBL document CHEMBL1961873, “Compounds: GSK PKIS; Assays: Nanosyn kinase panel” (2012).

biological target: Glycogen synthase kinase-3 beta (Homo sapiens) (UniProt P49841); details: at 0.1 µM
Sequence (P49841 whole entry, looked up): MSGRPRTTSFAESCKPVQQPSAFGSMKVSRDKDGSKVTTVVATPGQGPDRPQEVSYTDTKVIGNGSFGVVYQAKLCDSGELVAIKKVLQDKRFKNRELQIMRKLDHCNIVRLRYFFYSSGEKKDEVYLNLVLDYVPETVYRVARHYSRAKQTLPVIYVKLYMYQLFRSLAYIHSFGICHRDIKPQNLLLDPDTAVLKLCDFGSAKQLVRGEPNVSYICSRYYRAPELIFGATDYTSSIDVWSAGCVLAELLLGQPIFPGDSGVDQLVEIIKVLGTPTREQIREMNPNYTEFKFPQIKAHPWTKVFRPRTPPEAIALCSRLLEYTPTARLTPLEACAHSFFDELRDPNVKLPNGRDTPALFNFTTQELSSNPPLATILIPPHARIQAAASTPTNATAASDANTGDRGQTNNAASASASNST

| Structure (SMILES) | inhibition [%] |
| --- | --- |
| NS(=O)(=O)c1ccc(-c2ccc3c(NC(=O)C4CC4)n[nH]c3c2)cc1 | 4.15 |
| CCn1c(-c2nonc2N)nc2c(C#CC(C)(C)O)ncc(OCC3CCNCC3)c21 | 11.9 |
| CCn1c(-c2nonc2N)nc2c(C#CCN)ncc(OCCCN)c21 | 3.41 |
| Nc1nonc1-c1nc2cnccc2n1C1CCCCC1 | 62.5 |
| COc1cccc(COc2cc(-n3cnc4ccccc43)sc2C(N)=O)c1 | 0.09 |
| NS(=O)(=O)c1ccc(N/C=C2\C(=O)Nc3ccc4ncsc4c32)cc1 | 26.1 |
| Fc1ccc(-c2ncn(C3CCNCC3)c2-c2ccnc(Oc3ccccc3)n2)cc1 | -2.46 |
| CCn1c(-c2nonc2N)nc2c(C#CC(C)(C)O)nc(O[C@@H](CN)c3ccccc3)cc21 | 53.4 |
| COc1cc2c(cc1Nc1nc(Nc3ccsc3C(N)=O)c3cc[nH]c3n1)N(C(=O)CN(C)C)CCC2 | 1.05 |
| Cc1cc(-c2ccco2)cc(C)c1/C=C/c1cncc(-c2nn[nH]n2)c1 | 0.5 |
| CCn1c(-c2nonc2N)nc2c(C#CC(C)(C)O)ncc(OC[C@@H]3CCCN3)c21 | 9.2 |
| COc1cc(C=NNc2ncnc3c2cnn3Cc2ccccc2)ccc1O | 5.36 |
| NC(=O)c1sc(-n2cnc3cc(C(F)(F)F)ccc32)cc1OCc1ccccc1Br | 1.16 |
| COc1cccc(-n2ncc3c(N/N=C/c4ccncc4)ncnc32)c1 | 83.4 |

biological target: Glycogen synthase kinase-3 beta (Homo sapiens) (UniProt P49841); details: at 1 µM

| Structure (SMILES) | inhibition [%] |
| --- | --- |
| NS(=O)(=O)c1ccc(-c2ccc3c(NC(=O)C4CC4)n[nH]c3c2)cc1 | 7.66 |
| CCn1c(-c2nonc2N)nc2c(C#CC(C)(C)O)ncc(OCC3CCNCC3)c21 | 55.4 |
| CCn1c(-c2nonc2N)nc2c(C#CCN)ncc(OCCCN)c21 | 14.4 |
| Nc1nonc1-c1nc2cnccc2n1C1CCCCC1 | 90 |
| COc1cccc(COc2cc(-n3cnc4ccccc43)sc2C(N)=O)c1 | 2.12 |
| NS(=O)(=O)c1ccc(N/C=C2\C(=O)Nc3ccc4ncsc4c32)cc1 | 65.1 |
| Fc1ccc(-c2ncn(C3CCNCC3)c2-c2ccnc(Oc3ccccc3)n2)cc1 | -1.88 |
| CCn1c(-c2nonc2N)nc2c(C#CC(C)(C)O)nc(O[C@@H](CN)c3ccccc3)cc21 | 84.6 |
| COc1cc2c(cc1Nc1nc(Nc3ccsc3C(N)=O)c3cc[nH]c3n1)N(C(=O)CN(C)C)CCC2 | 2.63 |
| Cc1cc(-c2ccco2)cc(C)c1/C=C/c1cncc(-c2nn[nH]n2)c1 | 0.28 |
| CCn1c(-c2nonc2N)nc2c(C#CC(C)(C)O)ncc(OC[C@@H]3CCCN3)c21 | 46.9 |
| COc1cc(C=NNc2ncnc3c2cnn3Cc2ccccc2)ccc1O | 17.7 |
| NC(=O)c1sc(-n2cnc3cc(C(F)(F)F)ccc32)cc1OCc1ccccc1Br | 2.38 |
| COc1cccc(-n2ncc3c(N/N=C/c4ccncc4)ncnc32)c1 | 89.2 |

biological target: Homeodomain-interacting protein kinase 1 (Homo sapiens) (UniProt Q86Z02); details: at 0.1 µM
Sequence (Q86Z02 whole entry, looked up): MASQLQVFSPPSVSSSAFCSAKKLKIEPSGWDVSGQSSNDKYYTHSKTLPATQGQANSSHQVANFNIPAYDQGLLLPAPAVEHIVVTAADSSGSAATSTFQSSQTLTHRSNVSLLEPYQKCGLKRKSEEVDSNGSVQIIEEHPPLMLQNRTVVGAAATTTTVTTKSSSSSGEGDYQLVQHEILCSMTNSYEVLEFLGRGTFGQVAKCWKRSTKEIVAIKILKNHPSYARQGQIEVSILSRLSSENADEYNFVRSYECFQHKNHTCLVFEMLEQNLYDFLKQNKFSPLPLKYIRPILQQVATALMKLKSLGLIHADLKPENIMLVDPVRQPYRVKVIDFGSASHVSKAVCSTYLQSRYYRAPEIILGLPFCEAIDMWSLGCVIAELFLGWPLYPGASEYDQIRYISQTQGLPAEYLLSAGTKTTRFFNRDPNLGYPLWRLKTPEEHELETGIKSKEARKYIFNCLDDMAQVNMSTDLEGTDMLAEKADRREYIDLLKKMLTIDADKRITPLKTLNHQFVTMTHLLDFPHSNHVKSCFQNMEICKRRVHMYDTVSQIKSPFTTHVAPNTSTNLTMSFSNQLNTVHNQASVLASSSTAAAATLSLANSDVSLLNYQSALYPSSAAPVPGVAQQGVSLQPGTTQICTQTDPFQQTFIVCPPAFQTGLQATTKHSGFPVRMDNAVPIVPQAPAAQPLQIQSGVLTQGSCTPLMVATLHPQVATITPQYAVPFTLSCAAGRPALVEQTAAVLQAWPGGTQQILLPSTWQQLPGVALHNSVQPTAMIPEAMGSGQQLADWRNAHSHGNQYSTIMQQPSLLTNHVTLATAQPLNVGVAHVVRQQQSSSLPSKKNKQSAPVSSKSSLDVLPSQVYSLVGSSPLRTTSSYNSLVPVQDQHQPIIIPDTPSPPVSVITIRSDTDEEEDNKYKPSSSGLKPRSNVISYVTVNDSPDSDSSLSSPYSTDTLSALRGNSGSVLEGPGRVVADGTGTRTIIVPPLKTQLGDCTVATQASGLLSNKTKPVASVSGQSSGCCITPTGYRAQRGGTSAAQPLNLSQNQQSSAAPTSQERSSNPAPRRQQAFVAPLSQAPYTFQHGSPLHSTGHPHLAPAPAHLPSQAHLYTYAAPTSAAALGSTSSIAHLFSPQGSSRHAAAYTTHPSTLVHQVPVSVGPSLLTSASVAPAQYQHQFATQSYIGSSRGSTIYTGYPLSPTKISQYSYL

| Structure (SMILES) | inhibition [%] |
| --- | --- |
| NS(=O)(=O)c1ccc(-c2ccc3c(NC(=O)C4CC4)n[nH]c3c2)cc1 | 2.52 |
| CCn1c(-c2nonc2N)nc2c(C#CC(C)(C)O)ncc(OCC3CCNCC3)c21 | 0.15 |
| CCn1c(-c2nonc2N)nc2c(C#CCN)ncc(OCCCN)c21 | 3.64 |
| Nc1nonc1-c1nc2cnccc2n1C1CCCCC1 | -0.6 |
| COc1cccc(COc2cc(-n3cnc4ccccc43)sc2C(N)=O)c1 | -6.56 |
| NS(=O)(=O)c1ccc(N/C=C2\C(=O)Nc3ccc4ncsc4c32)cc1 | 3.83 |
| Fc1ccc(-c2ncn(C3CCNCC3)c2-c2ccnc(Oc3ccccc3)n2)cc1 | -7.18 |
| CCn1c(-c2nonc2N)nc2c(C#CC(C)(C)O)nc(O[C@@H](CN)c3ccccc3)cc21 | 10.4 |
| COc1cc2c(cc1Nc1nc(Nc3ccsc3C(N)=O)c3cc[nH]c3n1)N(C(=O)CN(C)C)CCC2 | -2.33 |
| Cc1cc(-c2ccco2)cc(C)c1/C=C/c1cncc(-c2nn[nH]n2)c1 | -3.37 |
| CCn1c(-c2nonc2N)nc2c(C#CC(C)(C)O)ncc(OC[C@@H]3CCCN3)c21 | -6.24 |
| COc1cc(C=NNc2ncnc3c2cnn3Cc2ccccc2)ccc1O | -2.83 |
| NC(=O)c1sc(-n2cnc3cc(C(F)(F)F)ccc32)cc1OCc1ccccc1Br | -3.51 |
| COc1cccc(-n2ncc3c(N/N=C/c4ccncc4)ncnc32)c1 | 26.6 |

biological target: Homeodomain-interacting protein kinase 1 (Homo sapiens) (UniProt Q86Z02); details: at 1 µM

| Structure (SMILES) | inhibition [%] |
| --- | --- |
| NS(=O)(=O)c1ccc(-c2ccc3c(NC(=O)C4CC4)n[nH]c3c2)cc1 | 7.94 |
| CCn1c(-c2nonc2N)nc2c(C#CC(C)(C)O)ncc(OCC3CCNCC3)c21 | 19.7 |
| CCn1c(-c2nonc2N)nc2c(C#CCN)ncc(OCCCN)c21 | 2.54 |
| Nc1nonc1-c1nc2cnccc2n1C1CCCCC1 | 16.1 |
| COc1cccc(COc2cc(-n3cnc4ccccc43)sc2C(N)=O)c1 | 1.66 |
| NS(=O)(=O)c1ccc(N/C=C2\C(=O)Nc3ccc4ncsc4c32)cc1 | 34.7 |
| Fc1ccc(-c2ncn(C3CCNCC3)c2-c2ccnc(Oc3ccccc3)n2)cc1 | -6.2 |
| CCn1c(-c2nonc2N)nc2c(C#CC(C)(C)O)nc(O[C@@H](CN)c3ccccc3)cc21 | 55.3 |
| COc1cc2c(cc1Nc1nc(Nc3ccsc3C(N)=O)c3cc[nH]c3n1)N(C(=O)CN(C)C)CCC2 | 5.85 |
| Cc1cc(-c2ccco2)cc(C)c1/C=C/c1cncc(-c2nn[nH]n2)c1 | -0.75 |
| CCn1c(-c2nonc2N)nc2c(C#CC(C)(C)O)ncc(OC[C@@H]3CCCN3)c21 | 6.03 |
| COc1cc(C=NNc2ncnc3c2cnn3Cc2ccccc2)ccc1O | 1.68 |
| NC(=O)c1sc(-n2cnc3cc(C(F)(F)F)ccc32)cc1OCc1ccccc1Br | 0.77 |
| COc1cccc(-n2ncc3c(N/N=C/c4ccncc4)ncnc32)c1 | 69.8 |
